# Screening results from PubChem.
# M4 ag = CHRM4 agonism in calcium assay | activation, % at 3 µM | AID 624127 | CHO-K1 hM4/Gqi5, Fluo-8 calcium fluorescence; vehicle 0%, full acetylcholine response 100% | hit rate 0.14% among 360,000 | P08173;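 active = activation above the run mean over all test wells plus 3 SD, cut at about 32% in these data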;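 note: peak over basal fluorescence ratio per well then scaled between controls; 0% = DMSO wells and 100% = acetylcholine at EC100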
# Target sequence (P08173 whole entry, looked up): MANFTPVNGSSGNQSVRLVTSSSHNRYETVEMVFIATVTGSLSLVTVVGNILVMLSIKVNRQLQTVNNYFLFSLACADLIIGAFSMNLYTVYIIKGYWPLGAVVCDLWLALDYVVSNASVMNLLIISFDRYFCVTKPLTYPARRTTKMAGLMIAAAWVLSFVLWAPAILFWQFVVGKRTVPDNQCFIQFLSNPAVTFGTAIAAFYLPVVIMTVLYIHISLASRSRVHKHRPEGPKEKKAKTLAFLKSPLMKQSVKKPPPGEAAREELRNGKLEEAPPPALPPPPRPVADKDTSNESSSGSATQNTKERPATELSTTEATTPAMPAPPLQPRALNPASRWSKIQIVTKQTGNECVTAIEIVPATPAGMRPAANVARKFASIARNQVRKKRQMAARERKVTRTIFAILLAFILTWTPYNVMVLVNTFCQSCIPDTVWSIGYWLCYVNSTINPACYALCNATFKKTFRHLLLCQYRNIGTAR
# CHRM4 PAM = potentiates acetylcholine response at human M4 receptor; P08173; CHO-K1 hM4/Gqi5, Fluo-8 calcium fluorescence, ACh EC20; 0% = ACh EC20, 100% = maximal ACh; activation, % at 3 µM; hit rate 0.4% among 360,000;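 active = activation above its plate's cutoff, the mean activation of sample wells plus 3 SD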
# CHO-K1 Ca antag = M1 antagonist counterscreen hit in parental CHO-K1 cells. ATP-induced calcium, Fluo-8 fluorescence. hit rate 0.6% among 360,000. inhibition, % at 3 µM;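 active = inhibition above a per-plate cutoff, the plate's mean sample inhibition plus 3 SD, cut at about 24% in these data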;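 note: 0% = DMSO plus EC80 ATP and 100% = DMSO alone without ATP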
# M1 ag parental = M1 agonist counterscreen hit in parental CHO-K1 cells | Fluo-8 calcium fluorescence; scaled to maximal ATP response, vehicle zero | activation, % at 3 µM | hit rate 0.48% among 360,000; in the data active = activation above about 15%;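 note: untransfected CHO-K1 host cells lacking M1 receptor as counterscreen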
# CHO-K1 Ca PAM = counter-screen for M1 PAMs: effect in parental CHO-K1 cells | ATP EC20, Fluo-8 calcium fluorescence; 0% at ATP EC20, 100% at ATP max | activation, % at 3 µM | AID 602247 | hit rate 0.02% among 360,000;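 active = activation above the run cutoff, the mean activation of all test compounds plus 3 SD, cut at about 40% in these data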;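 note: peak over basal fluorescence ratio in a 140 s read after ATP addition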
# CHRM4 antagonist = CHRM4 antagonism in calcium assay; P08173; CHO-hM4 cells, ACh EC80, Fluo-8 calcium fluorescence; inhibition, % at 3 µM; hit rate 0.73% among 360,000; AID 624125;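 active = inhibition above its plate's cutoff, the mean inhibition of sample wells plus 3 SD, cut at about 27% in these data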;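 note: 0% = acetylcholine EC80 with DMSO and 100% = DMSO without agonist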
# * marks the source's active call; other numbers are inactive results. Rows were chosen to be rich in hits. Some 2% of all compounds tested hit in one or more screens of this group.
SMILES,M4 ag,CHRM4 PAM,CHO-K1 Ca antag,M1 ag parental,CHO-K1 Ca PAM,CHRM4 antagonist
COc1ccc(C(=O)Nc2c(N)nc(SCC(=O)Nc3ccc(NC(C)=O)cc3)[nH]c2=O)cc1,1.0,7.9,-1.7,0.1,-11.8,-5.8
O=C1/C(=C\c2cc([N+](=O)[O-])ccc2O)SC(=S)N1Cc1ccc(Cl)cc1,17.3,-22.6,6.7,6.6,-5.9,30.0*
O=c1[nH]c(C2CCN(S(=O)(=O)c3ccc(S(=O)(=O)NC4CC4)cc3)CC2)nc2c1nnn2Cc1ccccc1,1.6,-21.4,-2.8,0.8,11.9,62.9*
CN(C)CCC=C1c2ccccc2C=Cc2ccccc21,5.3,-18.6,-20.4,3.8,34.3,99.4*
CC(=O)c1ccc(N2CCN(C(=O)c3nn(Cc4ccccc4)c(=O)c4ccccc34)CC2)cc1,7.4,-6.1,-14.6,3.0,13.3,0.6
O=C(NC(Nc1nc2ccc([N+](=O)[O-])cc2s1)(C(F)(F)F)C(F)(F)F)c1ccccc1Cl,6.8,-10.3,27.9*,12.7,3.6,15.4
CC1=NN(c2cccc(C(=O)O)c2)C(=O)/C1=C\C=C/c1ccccc1,1.0,24.0*,-0.5,-0.1,-8.9,4.3
Cc1ccc([N+](=O)[O-])cc1S(=O)(=O)NCCc1c(C)[nH]c2c(C)cccc12,4.3,-6.1,-4.5,1.8,17.0,27.9*
COc1ccc(/C=C(/C(=O)c2ccc(Cl)cc2Cl)n2cncn2)cc1,2.7,-2.4,-8.7,1.5,17.2,-5.7
Cc1ccc(C(=O)Nc2nc(-c3ccc(F)cc3)cs2)o1,3.4,-0.3,4.5,0.9,3.9,-3.0
Cc1cc(C(=O)N2CCN(c3ccc([N+](=O)[O-])cc3)CC2)co1,17.1,41.0*,-4.0,2.0,-12.6,32.9*
CC(C)=CC(=O)OCc1csc(CC(=O)Nc2ccccc2C)n1,0.2,-4.6,-9.2,0.5,5.5,-7.7
CC(C)Sc1snnc1-c1ccccc1,0.2,12.6,15.9,-0.8,-11.8,2.3
COc1cccc(OCCSc2nc(N)cc(N)n2)c1,4.1,-2.8,26.9*,0.2,-6.7,-0.5
CCCNC(=O)c1ccc(N2CCC3(CC2)CC(c2cccc(Br)c2)=NO3)c(NC(=O)c2ccccc2)c1,1.4,7.0,-11.9,0.0,12.1,5.8
CC1CC(C)CN(S(=O)(=O)c2ccc(NC(=O)[C@@H]3CCCN3C(=O)c3cccs3)cc2)C1 (stereo partly drawn),-0.6,-5.9,-10.1,-0.2,13.8,28.2*
COc1ccc(C(CCNCc2ccc(OC)c(OC)c2)c2ccc(F)cc2)cc1 (stereo not drawn),1.1,-7.4,7.5,17.9*,-0.7,1.8
O=C(c1ccc(Cl)c([N+](=O)[O-])c1)N1CCN(Cc2ccc3c(c2)OCO3)CC1,2.6,-4.2,4.9,16.0*,1.2,-1.0
Cn1c(=O)c([N+](=O)[O-])c(Cl)c2ccccc21,-1.0,-15.2,6.3,-1.1,-12.7,41.1*
COc1ccc(Cc2nnc(NC(=O)c3ccccc3[N+](=O)[O-])s2)cc1,1.9,14.9,1.0,-0.1,12.6,-1.0
CC(C)Cc1ccc(C(C)NC(=O)c2ccc(=O)[nH]c2)cc1 (stereo not drawn),21.8,-14.7,3.9,15.4*,-7.9,8.8
O=C(N1CCCCC1)N1CCN(C(c2ccccc2)c2ccccc2)CC1,-1.8,4.7,-10.2,0.5,22.6,-8.8
CCOC(=O)/C(=C/C=C1\Sc2ccccc2N1CC)C(C)=O,17.6,-9.0,27.7*,18.1*,-17.2,13.6
CCC(c1nnnn1C(C)(C)CC)N(CCCN1CCOCC1)Cc1cc2cccc(C)c2[nH]c1=O (stereo not drawn),2.0,2.4,-17.7,0.4,10.2,5.1
CCCOc1ccc2cc(-c3ccccn3)c(=O)oc2c1,3.3,-6.3,-8.1,1.2,15.7,-3.7
SMILES,M4 ag,CHRM4 PAM,CHO-K1 Ca antag,M1 ag parental,CHO-K1 Ca PAM,CHRM4 antagonist
COc1ccc2nc(-c3ccccc3)nc(C3CCCCC3)c2c1,0.5,0.1,-12.7,1.1,23.7,0.3
Cc1nn(CC(=O)NC2C(=O)N3C(C(=O)O)=C(CSc4nnnn4C)CSC23)cc1Br (stereo not drawn),1.4,2.9,-19.5,0.7,16.1,1.8
CN(Cc1cccc2cnccc12)C(=O)c1cc(COc2ccc(F)cc2F)on1,16.7,-12.1,9.9,10.8,-22.2,2.6
Cc1cc(C(=O)CN2C(=O)c3ccccc3S2(=O)=O)c(C)n1CC1CCCO1 (stereo not drawn),3.7,4.4,-0.3,0.4,-3.1,-10.9
OC12CCCCC1C(c1ccc3c(c1)OCO3)N(Cc1cccc(F)c1)CC2 (stereo not drawn),-1.9,-1.1,-6.3,0.7,20.6,-4.2
Cn1ccnc1C1CCCCN1Cc1nc(Cc2ccccc2F)no1 (stereo not drawn),10.5,-26.6,-11.8,3.5,12.2,82.9*
O=C(O)CN1C(=O)/C(=C\c2cc(Br)ccc2OCc2ccc(Cl)cc2)SC1=S,-1.6,0.4,-20.2,-0.1,10.9,-0.6
O=C1/C(=C\c2cccc(O)c2O)SC(=S)N1Cc1ccccc1,0.5,1.1,3.9,0.0,-0.7,7.8
Cc1nonc1OCCNCCNc1ccccc1[N+](=O)[O-],0.7,5.2,27.0*,0.1,-12.1,4.3
CC/C(=N\NC(=O)CSCc1ccc(Cl)cc1)c1ccc2c(c1)OCCO2,0.9,-2.4,27.6*,-0.3,-7.2,10.8
CCN(CC)C1=NC=CC(c2ccccc2)=CC1C (stereo not drawn),1.7,-32.4,11.8,0.1,-5.6,39.1*
COc1ccc(C(=O)/C=C/Nc2ccc(S(=O)(=O)Nc3nc(C)cc(C)n3)cc2)c(OC)c1,1.7,0.5,-2.8,0.7,5.7,-2.3
NC(=O)Cc1ccc(C(=O)c2ccc(F)cc2)s1,1.2,3.3,7.2,-0.2,1.6,-3.2
O=C(NCCc1ccc(Cl)cc1)C1CCCO1 (stereo not drawn),0.3,-19.3,0.4,-0.2,-6.2,97.2*
Fc1ccc(NC(=S)N2CCCN(c3ccc(C(F)(F)F)cn3)CC2)c(F)c1,10.8,-23.2,24.3*,12.0,-13.8,11.3
COc1ccc(NC(=O)C2CCN(C(=O)C3CC(=O)N(c4ccc(C)cc4)C3)CC2)cc1 (stereo not drawn),1.0,0.1,5.5,-0.9,-13.2,-1.6
Cc1ccc(S(=O)(=O)NNC(=O)CCC(=O)Nc2ccc(C)c(C)c2)cc1,0.5,-1.9,-7.7,-0.2,15.4,-1.9
CC1(C)Cc2c(sc3c2c(=O)n(-c2ccc(Cl)cc2)c(=O)n3CC(N)=O)CO1,0.4,-3.7,-6.4,0.1,7.8,-18.0
COC(=O)c1ccccc1-c1ccc(/C=N/NC(=O)c2cc3ccccc3o2)o1,14.0,-15.6,-0.1,3.9,22.0,18.3
CC(=O)c1c(C)[nH]c(C(=O)CSc2ccc(F)cc2)c1C,17.2,-32.4,10.7,15.2*,-12.0,25.4
CC(C)CC(NS(=O)(=O)OCC(Cl)(Cl)Cl)c1ccccc1 (stereo not drawn),0.3,-14.9,-2.0,-0.9,-4.5,29.9*
Cc1cccc(C(=O)NCC(=O)OCC(=O)c2cc(C)n(CC3CCCO3)c2C)c1 (stereo not drawn),8.9,-4.0,4.6,17.3*,8.2,-10.2
Cc1cc(C)c(NS(=O)(=O)c2cccc3cccnc23)c(C)c1,0.5,14.7,26.9*,-0.1,-15.3,-22.6
